# Active and inactive are the calls of the source. Unless noted, no rule for the calls is given here.
# Tests used:
# [1] = system: Wnt5a (protein binding on small-molecule microarray); test: Wnt5a binders on small-molecule microarray, primary screen, biophysical, 635/667 nm fluorescence (AID 1142); conditions: 635 nm fluorescence, higher = more signal;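 also: fluorescence read at 667 nm with signal to noise per printed feature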
# [2] = cell viability in Huh7 cells, primary screen, cytotoxicity control for HCV replication inhibitor project, CellTiter-Glo luminescence, basal, 48 h (AID 1143); conditions: Huh7 HCV replicon, higher = more signal, called active from +8 up or from −8 down;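 also: Huh7 hepatoma cells carrying a hepatitis C replication reporter with no stimulus; test concentration not given here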
# [3] = P. aeruginosa biofilm formation inhibitors, primary screen, PAO1 strain, BacTiter-Glo luminescence, LB-PBS (AID 1144); conditions: 12 h, higher = more signal
# [4] = CREB reporter modulators without forskolin, primary screen, cell-based, PC12, CRE-LacZ reporter, unstimulated (AID 1145); conditions: no forskolin, luminescence, 4.5 h, higher = more signal, called active from +8 up or from −8 down
# [5] = CREB reporter modulators under forskolin, primary screen, cell-based, PC12, CRE-LacZ reporter, forskolin-stimulated (AID 1146); conditions: luminescence, 4.5 h, higher = more signal, called active from +8 up or from −8 down;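 also: PC12 cells with 6xCRE LacZ reporter stimulated by forskolin 10 µM; beta-galactosidase reporter signal reflecting CREB driven transcription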
# [6] = target: Streptavidin (Streptomyces avidinii) (UniProt P22629); test: streptavidin binders on small-molecule microarray, primary screen, artefact control for SMM compound annotation, biophysical, 635/667 nm fluorescence (AID 1147); conditions: streptavidin binding, higher = more signal;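 also: signal reflects streptavidin binding to arrayed compounds as a control protein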
# [7] = small-molecule binders of probe aInhba, primary screen, biochemical, small-molecule microarray, 635/667 nm fluorescence (AID 1148); conditions: higher = more signal;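 also: score merges 667nm spot fluorescence with signal-to-noise for antibody binding to printed compounds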
# [8] = target: Torsin-1A (Homo sapiens) (UniProt O14656); test: torsin A binders from cell lysate, primary screen, small-molecule microarray, wild-type, 635/667 nm (AID 1149); conditions: COS7 hTOR1A-WT lysate, 635 nm fluorescence, higher = more signal
# [9] = target: Torsin-1A (Homo sapiens) (UniProt O14656); test: small-molecule binders of mutant TOR1A in lysate, primary screen, cell lysate, small-molecule microarray, COS7 lysate, 635/667 nm fluorescence (AID 1150); conditions: COS7 hTOR1A mutant lysate, 635 nm fluorescence, higher = more signal;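 also: score pools 667 nm emission and signal to noise measuring lysate protein binding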
# [10] = system: Sonic hedgehog protein (Shh); test: small-molecule binders of Shh protein, primary screen, biochemical, small-molecule microarray, 635/667 nm fluorescence (AID 1151); conditions: small-molecule microarray binding, 635 nm fluorescence; higher = more signal;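 also: Shh protein binding to compounds spotted on small-molecule microarray slides; score combines spot fluorescence intensity with signal-to-noise across triplicate slides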
# [11] = E. coli DRC41 culture turbidity changes, primary screen, E. coli filamentation inducer project, strain DRC41, OD650, 48 h (AID 1152);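 also: E. coli MC1000 strain DRC41 lacking acrAB efflux pump and sulA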; conditions: E. coli DRC41 (acrAB sulA), higher = more signal, called active from +8 up or from −8 down
# [12] = small-molecule binders of probe aLefty1, primary screen, biochemical, small-molecule microarray, 635/667 nm fluorescence (AID 1153); conditions: higher = more signal;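 also: score merges spot fluorescence with signal-to-noise ratio from the scanned slide images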
# [13] = PSAC antagonists in infected red cells, primary screen, cell-based, P. falciparum Indochina, OD700, 1 h (AID 1154); conditions: P. falciparum Indochina infected RBC osmotic lysis, higher = more signal, called active from +8 up or from −8 down
# [14] = PSAC antagonists in infected red cells, primary screen, cell-based, P. falciparum Indochina, OD700, 2 h (AID 1155);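 also: lysis reports solute entry through the parasite surface anion channel PSAC; channel blockers reduce lysis of infected cells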; conditions: P. falciparum Indochina infected erythrocytes, osmotic lysis OD700; higher = more signal, called active from +8 up or from −8 down
# [15] = osmotic lysis modulators in infected erythrocytes, primary screen, PSAC antagonist project, cell-based, P. falciparum Indochina, OD700, 3 h (AID 1156); conditions: higher = more signal, called active from +8 up or from −8 down
# [16] = PSAC antagonists in infected red cells, primary screen, cell-based, P. falciparum Indochina, OD700, 18 h (AID 1157); conditions: P. falciparum Indochina infected erythrocytes, osmotic lysis OD700, 18 h; higher = more signal, called active from +8 up or from −8 down
# [17] = modulators of S6 phosphorylation in cells, primary screen, cell-based, A549, cytoblot, luminescence, serum-stimulated (AID 1158); conditions: A549 phospho-S6 cytoblot, 5 h, higher = more signal;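 also: serum-stimulated A549 lung adenocarcinoma cells; signal is phosphorylated S6 detected by cytoblot immunostaining with HRP secondary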
# [18] = target: NADPH oxidase 2 (Homo sapiens) (UniProt P04839); test: NOX2-dependent H2O2 signal modulators, primary screen, NOX inhibitor project, cell-based, HEK293-NOX2, PMA-stimulated, Amplex Red fluorescence (AID 1159); conditions: 45 min, higher = more signal, called active from +8 up or from −8 down; also: test concentration not given here
# [19] = target: NADPH oxidase 4 (Homo sapiens) (UniProt Q9NPH5); test: NOX4-dependent H2O2 signal modulators, primary screen, NOX inhibitor project, cell-based, HEK293-NOX4, tetracycline-induced, Amplex Red fluorescence (AID 1160); conditions: 45 min, higher = more signal, called active from +8 up or from −8 down
# [20] = target: NADPH oxidase 5 (Homo sapiens) (UniProt Q96PH1); test: NOX5-dependent H2O2 signal modulators, primary screen, NOX inhibitor project, cell-based, HEK293-NOX5, Amplex Red fluorescence (AID 1161); conditions: HEK293-NOX5, ionomycin, 45 min, higher = more signal
# Chain of NADPH oxidase 5 (Homo sapiens) (Q96PH1 whole entry, looked up): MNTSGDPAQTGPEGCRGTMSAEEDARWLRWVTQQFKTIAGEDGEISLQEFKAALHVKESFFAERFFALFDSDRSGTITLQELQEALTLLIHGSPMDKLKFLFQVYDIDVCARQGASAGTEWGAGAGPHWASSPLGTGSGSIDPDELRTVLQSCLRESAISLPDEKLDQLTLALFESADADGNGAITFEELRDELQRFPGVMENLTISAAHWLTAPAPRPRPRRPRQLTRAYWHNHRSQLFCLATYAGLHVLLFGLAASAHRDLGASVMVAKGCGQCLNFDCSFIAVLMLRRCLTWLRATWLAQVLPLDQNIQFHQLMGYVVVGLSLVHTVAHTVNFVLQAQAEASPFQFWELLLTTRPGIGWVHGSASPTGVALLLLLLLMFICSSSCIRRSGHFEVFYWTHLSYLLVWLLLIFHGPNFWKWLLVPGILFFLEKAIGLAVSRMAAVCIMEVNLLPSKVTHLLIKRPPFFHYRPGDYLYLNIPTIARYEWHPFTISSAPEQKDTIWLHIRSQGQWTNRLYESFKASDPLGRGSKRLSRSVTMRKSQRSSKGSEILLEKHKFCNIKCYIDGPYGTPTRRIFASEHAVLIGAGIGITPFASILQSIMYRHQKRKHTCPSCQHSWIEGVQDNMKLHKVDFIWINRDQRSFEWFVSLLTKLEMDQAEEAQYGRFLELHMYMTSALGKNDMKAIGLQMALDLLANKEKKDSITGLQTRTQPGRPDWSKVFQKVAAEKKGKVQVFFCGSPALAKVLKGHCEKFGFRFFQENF
# Chain of Streptavidin (Streptomyces avidinii) (P22629 whole entry, looked up): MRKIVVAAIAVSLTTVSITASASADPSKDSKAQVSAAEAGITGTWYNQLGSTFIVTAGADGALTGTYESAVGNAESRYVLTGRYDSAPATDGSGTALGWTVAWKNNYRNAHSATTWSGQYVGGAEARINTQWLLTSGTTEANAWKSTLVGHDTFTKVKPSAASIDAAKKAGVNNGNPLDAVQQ
# Chain of NADPH oxidase 2 (Homo sapiens) (P04839 whole entry, looked up): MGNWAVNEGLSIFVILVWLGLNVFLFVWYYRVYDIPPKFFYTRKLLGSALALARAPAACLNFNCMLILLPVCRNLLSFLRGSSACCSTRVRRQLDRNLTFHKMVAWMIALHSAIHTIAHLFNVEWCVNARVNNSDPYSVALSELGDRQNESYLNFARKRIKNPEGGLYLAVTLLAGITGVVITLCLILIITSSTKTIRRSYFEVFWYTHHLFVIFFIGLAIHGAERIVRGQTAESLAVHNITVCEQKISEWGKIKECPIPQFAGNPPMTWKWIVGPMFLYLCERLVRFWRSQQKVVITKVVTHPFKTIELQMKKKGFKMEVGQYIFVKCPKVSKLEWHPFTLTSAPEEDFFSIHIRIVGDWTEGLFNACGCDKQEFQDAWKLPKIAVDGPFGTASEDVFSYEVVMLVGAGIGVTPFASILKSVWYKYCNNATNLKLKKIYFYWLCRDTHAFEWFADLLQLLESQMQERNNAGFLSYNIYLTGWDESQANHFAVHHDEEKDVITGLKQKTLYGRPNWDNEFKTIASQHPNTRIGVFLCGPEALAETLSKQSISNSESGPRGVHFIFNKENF
# Chain of NADPH oxidase 4 (Homo sapiens) (Q9NPH5 whole entry, looked up): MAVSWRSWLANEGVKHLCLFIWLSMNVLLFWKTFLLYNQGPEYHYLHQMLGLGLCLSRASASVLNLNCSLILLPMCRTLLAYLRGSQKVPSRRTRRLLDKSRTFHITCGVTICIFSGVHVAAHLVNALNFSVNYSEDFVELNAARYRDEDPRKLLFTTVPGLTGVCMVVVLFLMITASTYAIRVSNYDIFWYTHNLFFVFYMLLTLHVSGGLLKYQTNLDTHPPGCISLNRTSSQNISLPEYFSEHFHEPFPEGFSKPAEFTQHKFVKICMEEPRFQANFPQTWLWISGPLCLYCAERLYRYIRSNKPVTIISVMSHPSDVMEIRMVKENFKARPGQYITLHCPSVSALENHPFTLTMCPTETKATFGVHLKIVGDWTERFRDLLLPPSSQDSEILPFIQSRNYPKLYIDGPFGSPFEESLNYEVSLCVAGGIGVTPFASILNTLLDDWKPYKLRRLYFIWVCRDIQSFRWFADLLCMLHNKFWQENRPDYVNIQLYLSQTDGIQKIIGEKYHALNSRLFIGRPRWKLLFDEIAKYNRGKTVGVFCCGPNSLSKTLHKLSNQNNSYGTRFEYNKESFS
# Chain of Torsin-1A (Homo sapiens) (O14656 whole entry, looked up): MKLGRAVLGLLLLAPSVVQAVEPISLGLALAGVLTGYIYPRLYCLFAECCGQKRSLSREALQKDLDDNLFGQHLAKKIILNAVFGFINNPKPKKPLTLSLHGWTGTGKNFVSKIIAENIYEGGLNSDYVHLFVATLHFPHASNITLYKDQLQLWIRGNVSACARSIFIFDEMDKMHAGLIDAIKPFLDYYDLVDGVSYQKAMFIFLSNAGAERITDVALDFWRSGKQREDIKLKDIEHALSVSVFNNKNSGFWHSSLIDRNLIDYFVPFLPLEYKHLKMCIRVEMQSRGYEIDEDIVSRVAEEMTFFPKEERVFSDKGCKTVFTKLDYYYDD
Structure (SMILES),composite z-score [1],z-score [2],z-score [3],z-score [4],z-score [5],composite z-score [6],composite z-score [7],composite z-score [8],composite z-score [9],composite z-score [10],z-score [11],composite z-score [12],z-score [13],z-score [14],z-score [15],z-score [16],z-score [17],z-score [18],z-score [19],z-score [20]
CCN1C(=O)[C@H]2[C@H]3[C@H](O)[C@H](O)CC(=NOC[C@@H](O)[C@H]4O[C@@H]5OC(C)(C)O[C@@H]5[C@H]4O)[C@@H]3CC[C@H]2C1=O,-0.0165,0.297 (inactive),0.685 (inactive),-0.975 (inactive),-0.799 (inactive),0.245,-0.246,0.382,0.205,0.374,-0.352 (inactive),0.0445,0.158 (inactive),0.196 (inactive),0.151 (inactive),0.318 (inactive),-0.102,-0.842 (inactive),0.162 (inactive),0.953
CO[C@H]1COC(=O)CCC[C@H](C)[C@@H](OC)COC(=O)CC=C[C@@H]1C,-0.0982,-0.0992 (inactive),0.132 (inactive),-0.394 (inactive),-0.24 (inactive),-0.256,-0.128,0.0956,0.861,1.34,0.0226 (inactive),-0.17,-1.29 (inactive),-1.22 (inactive),-0.315 (inactive),-2.45 (inactive),-0.279,-0.123 (inactive),-0.0115 (inactive),0.344
COC(=O)[C@H](C)NC(=O)CCC1CC(OC(=O)NCCc2ccc(F)cc2)CC2(CCCC(COC(=O)NCCOc3ccccc3)O2)O1 (stereo not given in full),0.399,-0.471 (inactive),0.706 (inactive),-0.0755 (inactive),-0.501 (inactive),0.56,-0.0059,0.37,0.379,1.46,-0.651 (inactive),0.0169,-1.23 (inactive),-0.257 (inactive),0.189 (inactive),0.199 (inactive),0.0246,0.749 (inactive),0.622 (inactive),0.382
COC(=O)[C@@H]1CC[C@H](C)[C@@H](c2ccc(Br)cc2)N1,0.224,0.336 (inactive),-0.984 (inactive),0.372 (inactive),-0.257 (inactive),0.0708,0.0705,0.387,0.0795,-0.0173,-0.824 (inactive),-0.0879,-0.452 (inactive),-0.219 (inactive),-0.772 (inactive),-0.0454 (inactive),-0.0984,1.62 (inactive),-1.48 (inactive),-0.595
COC(=O)CC=C[C@@H](C)[C@@H](C=NOC[C@@H](O)COCc1ccco1)NS(=O)(=O)c1ccc(C)cc1,0.102,0.0032 (inactive),0.91 (inactive),-0.715 (inactive),-0.0491 (inactive),-0.601,-0.209,1.11,1.24,1.89,0.132 (inactive),-0.186,1.25 (inactive),0.418 (inactive),0.0934 (inactive),0.391 (inactive),-0.689,0.017 (inactive),-0.202 (inactive),-0.106
